In all, about 310,000 compounds went through this assay and about 14,000 (4.5%) showed an effect of 50% or more. Effects have a minus sign here. The entries come from a sample that favours strong results as a whole.
molecular target: human ether-à-go-go-related gene (hERG) potassium channel (human, UniProt Q12809); assay: primary screen, population patch clamp on CHO cells stably expressing hERG; higher = less effect of the substance
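Also: peak tail current of the secondary pulse compared with the same well before compound.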

human ether-à-go-go-related gene (hERG) potassium channel, sequence (Q12809 whole entry, looked up): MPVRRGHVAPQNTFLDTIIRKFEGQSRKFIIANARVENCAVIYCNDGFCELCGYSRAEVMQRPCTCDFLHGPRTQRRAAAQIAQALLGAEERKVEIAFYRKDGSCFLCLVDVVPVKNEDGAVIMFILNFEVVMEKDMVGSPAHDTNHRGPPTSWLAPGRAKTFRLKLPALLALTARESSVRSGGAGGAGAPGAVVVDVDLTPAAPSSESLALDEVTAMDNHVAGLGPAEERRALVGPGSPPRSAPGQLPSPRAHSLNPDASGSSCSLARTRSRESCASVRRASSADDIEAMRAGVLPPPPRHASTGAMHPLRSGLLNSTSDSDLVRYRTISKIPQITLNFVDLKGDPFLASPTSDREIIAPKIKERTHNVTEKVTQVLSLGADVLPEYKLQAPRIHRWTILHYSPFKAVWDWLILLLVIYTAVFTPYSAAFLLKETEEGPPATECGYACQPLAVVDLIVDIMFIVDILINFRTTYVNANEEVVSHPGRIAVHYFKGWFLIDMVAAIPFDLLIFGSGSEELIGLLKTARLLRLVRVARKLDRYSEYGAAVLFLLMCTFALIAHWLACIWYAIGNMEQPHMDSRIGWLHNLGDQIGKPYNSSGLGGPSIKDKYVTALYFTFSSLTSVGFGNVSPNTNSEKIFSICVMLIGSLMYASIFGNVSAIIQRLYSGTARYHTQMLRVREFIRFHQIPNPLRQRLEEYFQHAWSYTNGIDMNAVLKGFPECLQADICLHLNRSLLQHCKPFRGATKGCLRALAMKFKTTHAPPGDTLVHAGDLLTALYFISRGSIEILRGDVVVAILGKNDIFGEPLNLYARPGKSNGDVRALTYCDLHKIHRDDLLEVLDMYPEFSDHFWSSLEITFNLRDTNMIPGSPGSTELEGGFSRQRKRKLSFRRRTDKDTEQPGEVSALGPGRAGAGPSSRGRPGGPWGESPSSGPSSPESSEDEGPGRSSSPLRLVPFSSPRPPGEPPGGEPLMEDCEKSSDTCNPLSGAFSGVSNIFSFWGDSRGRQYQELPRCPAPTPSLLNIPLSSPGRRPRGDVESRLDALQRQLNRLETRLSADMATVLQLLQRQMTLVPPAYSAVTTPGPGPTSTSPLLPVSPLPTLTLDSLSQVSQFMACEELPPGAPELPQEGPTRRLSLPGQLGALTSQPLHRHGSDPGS

Row | Structure (SMILES) | hERG current change (%, negative = inhibition) at 10uM [%]
1 | COc1cc([N+](=O)[O-])ccc1NC(=O)C[n+]1ccccc1C.[Cl-] | 11
2 | COc1ccc(C=C(C#N)C#N)c(CSc2ccccn2)c1 | 1.19
3 | CCCCNC(=O)c1ccc(N2CCOCC2)c(NS(=O)(=O)c2ccc(OC)cc2)c1 | -40.4
4 | C=C(C)COc1ccc(-c2[nH]ncc2Oc2ccccc2OC)c(O)c1 | -55.2
5 | COc1cccc(CNC(=O)CCC2CCCN(c3cc(C)nc(N(C)C)n3)C2)c1 (stereo not shown) | -62.4
6 | Cc1ccccc1-n1nc(C)c2c(C(=O)NN)cc(-c3ccncc3)nc21 | 38.5
7 | Cc1cc(Nc2cccc(Cl)c2)c2ccccc2n1 | -68.8
8 | CC(=O)c1cc(O)c2ccccc2c1O | -2.58
9 | O=C(N/N=C/C(Br)=C/c1ccccc1)c1ccccc1F | -38.5
10 | COc1ccc(CN2CCN(CCCc3ccccc3)C(CCO)C2)c(OC)c1 (stereo not shown) | -72.9
11 | CCOC(=O)C1C(c2ccc(O)c(OCC)c2)NC(=S)NC1(O)C(F)(F)F (stereo not shown) | -12.5
12 | CCN1CCCC(OC(=O)c2cc(-c3ccc(C)cc3)nc3ccccc23)C1.Cl (stereo not shown) | -8.97
13 | N=c1c2c(ncn1Cc1ccco1)Oc1c(ccc3ccccc13)C2c1ccccc1 (stereo not shown) | -26.5
14 | COc1ccc(NS(=O)(=O)c2cccc(C(=O)NCC3(N4CCOCC4)CCCCC3)c2)cc1 | -36.7
15 | Cl.OC(CN1CCCCC1)CN(c1ccccc1)c1ccccc1 (stereo not shown) | -63.2
16 | Cc1cccc(-c2nnc(SCC#N)n2C)c1 | 13.2
17 | Cc1cccc(CN2CCc3c([nH]c4ccccc34)C2C(C)(C)C)n1 (stereo not shown) | 3.57
18 | OC1CCN(c2c3c(nc4cc(-c5ccc(F)cc5)nn24)CCC3)CC1 | -7.45
19 | O=C(NCCN1CCN(C(=O)c2c(F)cccc2F)CC1)C(=O)Nc1ccc(Cl)cc1 | -32.5
20 | Cc1ccc(C(=O)N[C@H](C(=O)OCC(=O)NC2CCS(=O)(=O)C2)C(C)C)cc1 (stereo partly shown) | 11.6
21 | COc1ccccc1N1CCN(c2cnccn2)CC1 | -2.25
22 | c1ccc(-c2noc(-c3ccc4ccccc4c3)n2)cc1 | 11.9

Row | Structure (SMILES) | hERG current change (%, negative = inhibition) at 10uM [%]
23 | COc1cccc(C(=O)NC2CCSC2=O)c1 (stereo not shown) | 23.8
24 | CN(C)c1ccc(NC(=S)c2ccc3ccccc3n2)cc1 | 12.2
25 | COc1cc2c(cc1OC)CN(C(=O)c1cc(Cl)nc(Cl)c1)CC2 | 12.1
26 | COc1ccc(NC(=O)c2cc([N+](=O)[O-])ccc2NC(=O)CNC2CCCCC2C)c(OC)c1 (stereo not shown) | -76.3
27 | CC(C)C[C@H](NC(=O)c1nc[nH]c1C(=O)N[C@@H](CC(C)C)C(=O)OCc1ccccc1)C(=O)OCc1ccccc1 | 16.2
28 | COc1ccc(CN2CCOCCOCCOCCOCC2)cc1 | -36
29 | COc1ccc(Nc2c(-c3ccc(C)cc3)nc3cnccn23)cc1 | -24.5
30 | CCOP(=O)(OCC)C(NS(=O)(=O)c1ccccc1)C(Cl)(Cl)Cl (stereo not shown) | 11.9
31 | Cc1cc(Cl)ccc1NC(=S)N1CCN(C(=O)c2ccco2)CC1 | -8.95
32 | O=C(OCC(=O)N(Cc1ccccc1)Cc1ccccc1)c1ccccc1NCCO | -15.4
33 | COc1ccc(C(=O)NNc2cc(C)nc(NNC(=O)c3ccc(OC)cc3)n2)cc1 | 7.94
34 | O=C(OCC(=O)N1CCOCC1)c1ccc(N2CCOCC2)c([N+](=O)[O-])c1 | 19.9
35 | Cc1ccc(S(=O)(=O)N(C)c2c(C)ccc(S(=O)(=O)N3CCN(C)CC3)c2C)cc1 | -60.8
36 | CCCC(C)NC(=O)c1sc2nc3n(c(=O)c2c1C)CCC3 (stereo not shown) | -6.29
37 | O=C(OCc1ccc([N+](=O)[O-])cc1)C1CC(=O)N(Cc2ccccc2Cl)C1 (stereo not shown) | -66.4
38 | C=CCOc1ccc(/C=N/NC(=O)C(C)Sc2ccccn2)cc1OCC (stereo not shown) | 20.6
39 | NC(=O)c1ccc(N2CCN(S(=O)(=O)c3ccccc3)CC2)c([N+](=O)[O-])c1 | -58.7
40 | N#Cc1c(N)n(CCNC(=O)c2cccs2)c2nc3ccccc3nc12 | 10.4
41 | CCCCCc1c(O)c2ccccc2[nH]c1=O | 7.97
42 | CCOC(=O)c1c(-c2ccc(C)s2)csc1N | 7.8
43 | CSc1ccc(CN2CCC(C(=O)NCc3ccc(C)cc3)CC2)cc1.O=C(O)C(=O)O | -87.6
